TDP1 cell CPT: growth inhibition of DT40 Tdp1-/-;hTDP1 cells with camptothecin (screen for TDP1 inhibitors); Potency, µM (series often up to 46.2 µM), inactives show at the highest dose activity change, negative = growth inhibition, usual class: inhibitors; 12% of 420,000 active; chicken DT40 Tdp1-/-;hTDP1 cells + 20 nM CPT, ATP luminescence, 48 h; AID 686979; note: potency is the fitted concentration of half-maximal effect; nearly all actives have a fitted effect of over 55% in size
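Chicken DT40 Tdp1-/- cells complemented with human TDP1, 400 cells/well, exposed to compounds plus 20 nM camptothecin for at least 48 h at 37 C; viability read as ATP content by CellTiter-Glo luminescence.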
HT1080NT lethal: kills 2HG-producing HT-1080-NT fibrosarcoma cells; HT-1080-NT fibrosarcoma viability, CellTiter-Glo ATP luminescence, 48 h; Potency, µM (series often up to 46.1 µM), inactives show top-dose activity, negative = less viability, usual class: cytotoxic; 1.6% of 360,000 active;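 note: NT is the 2HG producing partner of a matched IDH1 knockdown line; potency is the fitted concentration of half-maximal effect; 0% = DMSO-treated cells and -100% = media-only wells without cells; nearly all actives have a fitted effect of over 55% in size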
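Fibrosarcoma NT cells, 750 per well in 5% FBS RPMI, were exposed to compound for 48 hours. Viability: CellTiter-Glo luminescence.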
ELG1 repair inh: blocks ELG1-dependent DNA repair in HEK293T cells; HEK293T ELG1-luciferase reporter, luminescence, 16 h; DNA damage induced by 5-fluorouridine; Potency, µM (top dose mostly 46.1 µM), inactives show at the top dose activity change, negative = inhibition, hits mostly inhibitors; 2.3% of 330,000 active; AID 504467; note: potency is the fitted concentration of half-maximal effect; nearly all actives have a fitted effect of over 55% in size
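Step one: seed 2,000 cells per well. Step two: pin-transfer compound or DMSO alongside 5-fluorouridine. Step three: incubate 16 hr, 37 °C, 5% CO2. Step four: add ONE-Glo, wait 30 min, read luminescence.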
IL-1B inflam inh: inflammasome signaling inhibition, IL-1 beta readout. 4.7% of 360,000 active. THP-1 LPS/ATP IL-1B secretion, AlphaLISA, 16 h; hits give low values. activity change, % at 57.5 µM; in the data active = activity change below about -50%; inconclusive = mostly about -30% to -49%
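THP-1 cells pretreated 1 hr with compounds (up to 57.5 uM final), then stimulated with LPS (250 ng/mL final) plus ATP (1.25 mM final); secreted IL-1B measured by AlphaLISA after 16 hr, decreased signal indicating inhibition.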
HT1080 IDH1KD tx: kills HT-1080 cells with IDH1 knockdown | HT-1080 IDH1 knockdown viability, ATP luminescence, 48 h | Potency, µM (titrated, usually from 46.1 µM), for inactives: top-dose activity, negative = toxicity, usual class: cytotoxic | 2% of 360,000 active | AID 686971;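 note: potency is the fitted concentration of half-maximal effect; 0% = DMSO wells and -100% = cell-free medium wells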
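After a 2 h attachment period, IDH1KD HT-1080 cells took pin-transferred compound for 48 h at 37 °C; ATP-based luminescence after 10 min room-temperature reagent incubation reported viability.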
DT40 TDP1 no CPT: qHTS for Inhibitors of human tyrosyl-DNA phosphodiesterase 1 (TDP1): qHTS in cells in absence of CPT; DT40 Tdp1-/- hTDP1 cells, no CPT, ATP luminescence, 48 h; Potency, µM (titrated, usually from 46.2 µM), for the others: at the top dose activity change, negative = growth inhibition, usual class: inhibitors; 15% of 420,000 active; note: potency is the fitted concentration of half-maximal effect; nearly all actives have a fitted effect of over 55% in size
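DT40 Tdp1-/-;hTDP1 cells, no CPT (DMSO vehicle only), 400 cells/well; compounds pin-transferred; ≥48 hr, 37 °C; CellTiter-Glo 30 min RT dark, luminescence read.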
* marks the source's active call; other numbers are inactive results; u = inconclusive; x = not tested or not shown. Hits are enriched below; roughly 19% of the tested compounds scored in any of these assays. Unless noted, calls come from the whole dose curve; as a rule, active = well fitted curve in the direction sought with a large enough effect; inconclusive = small, poorly fitted or top-dose-only effect, or another doubt; inactive = no such curve, though single readings can be large; an effect the other way counts as inactive or inconclusive. Unless noted, % is set by controls: 0 for no effect and ±100 for the full control effect.

SMILES	TDP1 cell CPT	HT1080NT lethal	ELG1 repair inh	IL-1B inflam inh	HT1080 IDH1KD tx	DT40 TDP1 no CPT
Cc1cc(SCC(=O)NCc2ccc(Cl)cc2)nc(=O)[nH]1	-2.5%	x	x	x	x	-13.1%
COc1ccc(OC)c(-c2cc(C(=O)Nc3c(C)nn(Cc4ccccc4)c3C)no2)c1	18.4µM*	-27.4%	u	u	u	23.1µM*
CN1C2CCC1/C(=C\c1ccccc1)C(=O)/C2=C\c1ccccc1	11.6µM*	u	u	-95.1*	u	6.51µM*
COc1ccccc1N1CCN(C(=O)CCCCn2c(=O)[nH]c3ccsc3c2=O)CC1	u	2.3%	u	-0.1	2.1%	16.4µM*
C[C@@H]1CN([C@H](C)CO)C(=O)c2cc(C3=CCCCC3)cnc2O[C@@H]1CN(C)Cc1ccccc1C(=O)O	-0.1%	0.6%	x	0.1	10.2%	2.9%
COc1cc2c(cc1OC)C(COc1ccc(C(C)C)cc1)N(C(=O)c1ccc(S(=O)(=O)N3CCCC3)cc1)CC2 (stereo not drawn)	u	x	x	x	x	20.6µM*
CCOC(=O)N1CCN(S(=O)(=O)c2ccc(C)cc2)C1c1ccccc1 (stereo not drawn)	u	-14.7%	25.9µM*	-14.0	-6.1%	u
CCn1c(O)c(N=NC(=O)CNC(=O)c2ccco2)c2ccccc21	u	-28.5%	-13.6%	4.4	-14.0%	u
Cc1ccccc1Nc1cc(C(=O)NCc2cccs2)c2ccccc2n1	20.6µM*	x	x	x	x	u
CNC(=O)c1cc(Oc2ccc(NC(=O)c3[nH]c(-c4ccccc4)c4c3C(=O)N(C)C4=O)cc2)ccn1	u	20.3%	x	37.3	11.1%	u
Cc1sc(NC(=O)c2sc3nc4c(C)cccc4cc3c2N)c(C#N)c1C	u	-8.9%	u	3.4	u	14.6µM*
COc1ccc(Cl)cc1Nc1nc2ccc(C(=O)c3ccccc3)cc2n2cnnc12	-11.9%	x	x	x	x	-17.5%
Cc1ccc(Cn2c(CN3CCC(C(=O)NCCc4ccccc4)CC3)cc3ccccc32)cc1	23.1µM*	x	x	x	x	16.4µM*
Cn1c(SCC(=O)Nc2nc3ccccc3s2)ncc(C(=O)Nc2ccc(Cl)cc2)c1=O	-8.4%	x	x	x	x	-0.5%
O=C1NC2(C=Cc3c(ccc4ccccc34)O2)Oc2ccccc21 (stereo not drawn)	23.1µM*	-15.3%	u	-4.7	u	23.1µM*
CCOc1ccc(CCN2C(=O)C(=O)N([C@@H](Cc3ccc(O)cc3)CN3CCC[C@H]3CN3C(=O)C(=O)NC[C@@H]3Cc3ccc(O)cc3)C[C@@H]2Cc2ccccc2)cc1	u	-5.4%	x	0.0	-4.0%	u
CCCCN(CCCNC(=O)c1ccc2nc(N3CCOCC3)sc2c1)Cc1ccccc1	u	-12.4%	-26.5%	30.7	-24.6%	16.4µM*
Cc1ccc(C2C(C#N)=C(N)Oc3cc(C)oc(=O)c32)o1 (stereo not drawn)	18.4µM*	-28.0%	u	-5.5	u	18.4µM*
COc1ccc(Cl)cc1S(=O)(=O)NC(C)C(=O)NCCN1CCOCC1 (stereo not drawn)	2.1%	-7.8%	x	5.4	-3.7%	-29.4%
Cc1cnc(CNc2cc(-c3ccc4c(c3)OCO4)ncn2)cn1	2.3%	x	x	x	x	-11.1%
COc1ccc(NC(=O)C2CCN(Cc3cnn(-c4ccccc4)c3-n3cccc3)CC2)cc1OC	u	-16.0%	x	u	-14.7%	u
Cn1c(=O)oc2cc(S(=O)(=O)N3CCCC(C(=O)NCCc4ccc(Cl)cc4)C3)ccc21 (stereo not drawn)	-3.3%	x	x	x	x	u
O=C(NCCCn1cccn1)c1cc(COc2ccccc2)on1	u	0.1%	x	-0.2	4.5%	u
Fc1ccc(Sc2nc(-c3ccccc3)nnc2C(F)(F)F)cc1	5.8µM*	23.1µM*	u	-120.0*	23.1µM*	13µM*
Cn1ccc2c(N3c4ccccc4CCc4ccccc43)cc3c(c21)C1CCC3C1 (stereo not drawn)	2.31µM*	u	x	-16.3	u	5.17µM*
SMILES	TDP1 cell CPT	HT1080NT lethal	ELG1 repair inh	IL-1B inflam inh	HT1080 IDH1KD tx	DT40 TDP1 no CPT
COc1ccc(N(C(=O)c2ccncc2)S(=O)(=O)c2ccc3c4c(cccc24)C(=O)N3C)cc1	18.4µM*	-16.3%	-6.8%	-13.5	-10.8%	u
Cc1ccccc1OCC(=O)NCC(=O)OCC(=O)c1ccc2c(c1)CCCC2	-28.5%	x	x	x	x	-10.4%
O=C(Nc1nnc(-c2cccs2)o1)c1cc(-c2ccccc2)nc2ccccc12	13µM*	u	-0.7%	81.8	u	14.6µM*
COc1ccc(NC(=O)Cn2nnc(C(=O)NCc3cccs3)c2N)cc1	u	u	u	28.1	u	u
COc1ccc(C(=O)NC(=S)N(Cc2ccccc2)Cc2ccccc2)cc1	16.4µM*	-22.5%	u	-1.1	-2.1%	9.2µM*
Cc1cc(SCC(=O)NC(=O)NCc2ccco2)nc2c(C)cccc12	u	-27.1%	u	15.0	u	29.1µM*
Cc1onc(-c2c(F)cccc2Cl)c1C(=O)N1CCSCC1	-5.4%	-2.2%	-4.6%	-5.5	0.8%	u
CC(C)OC(=O)CC(=O)CSc1nc2c(cc1C#N)CCCC2	12.0%	13.1%	x	20.3	3.8%	-4.4%
CN1C=C/C(=C\c2cc[n+](C)c3ccccc23)c2ccccc21	0.206µM*	u	u	-71.3*	6.51µM*	0.0082µM*
Cc1ccc(S(=O)(=O)N(C)C)cc1NC(=O)COC(=O)/C=C/c1ccc2ccccc2n1	u	-1.6%	u	-106.3*	u	u
O=C(Cc1ccccc1)NCC(=O)OCC(=O)c1cccc2ccccc12	u	x	x	x	x	-24.7%
CC(=O)OC1CC2C(C)(C)C(O)CC[C@@]2(C)C2CC[C@@]3(C)C(c4ccoc4)OC(=O)C4O[C@@]43[C@]12C (stereo partly drawn)	u	x	x	x	x	18.4µM*
COC(=O)c1sc(NC(=O)COc2ccc(C)cc2)nc1C	-20.8%	5.4%	4.6%	-63.3*	-0.1%	-15.5%
CCOCCCNC(=O)CSc1nc2nc(C)c(Cc3ccccc3)c(C)n2n1	13.8%	0.2%	4.3%	53.0	0.4%	-27.7%
Cc1ccc(-c2nn3c(C)nnc3s2)cc1NC(=O)c1ccc(-c2ccc(Cl)cc2Cl)o1	7.31µM*	u	-19.8%	21.4	u	6.51µM*
NC(=O)C1(N2CCCCC2)CCN(C(=S)Nc2ccc(S(N)(=O)=O)cc2)CC1	0.1%	-0.6%	1.2%	39.0	0.2%	8.7%
COC(=O)C1=C/C=C\CN(C(c2ccccc2)c2ccccc2)/C=C\1C(=O)OC	u	-9.3%	x	13.2	-5.6%	20.6µM*
Cc1ccc(CN2CCNC(=O)C2CC(=O)N(C)C2CCOCC2)cc1 (stereo not drawn)	-5.8%	7.7%	6.5%	15.9	5.6%	13.0%

Bioassay records as filed in PubChem BioAssay.
